Experimental findings from the supplement of paper PMC12632987 are described below.

T1: USP38, Q8NB14
T1 chain: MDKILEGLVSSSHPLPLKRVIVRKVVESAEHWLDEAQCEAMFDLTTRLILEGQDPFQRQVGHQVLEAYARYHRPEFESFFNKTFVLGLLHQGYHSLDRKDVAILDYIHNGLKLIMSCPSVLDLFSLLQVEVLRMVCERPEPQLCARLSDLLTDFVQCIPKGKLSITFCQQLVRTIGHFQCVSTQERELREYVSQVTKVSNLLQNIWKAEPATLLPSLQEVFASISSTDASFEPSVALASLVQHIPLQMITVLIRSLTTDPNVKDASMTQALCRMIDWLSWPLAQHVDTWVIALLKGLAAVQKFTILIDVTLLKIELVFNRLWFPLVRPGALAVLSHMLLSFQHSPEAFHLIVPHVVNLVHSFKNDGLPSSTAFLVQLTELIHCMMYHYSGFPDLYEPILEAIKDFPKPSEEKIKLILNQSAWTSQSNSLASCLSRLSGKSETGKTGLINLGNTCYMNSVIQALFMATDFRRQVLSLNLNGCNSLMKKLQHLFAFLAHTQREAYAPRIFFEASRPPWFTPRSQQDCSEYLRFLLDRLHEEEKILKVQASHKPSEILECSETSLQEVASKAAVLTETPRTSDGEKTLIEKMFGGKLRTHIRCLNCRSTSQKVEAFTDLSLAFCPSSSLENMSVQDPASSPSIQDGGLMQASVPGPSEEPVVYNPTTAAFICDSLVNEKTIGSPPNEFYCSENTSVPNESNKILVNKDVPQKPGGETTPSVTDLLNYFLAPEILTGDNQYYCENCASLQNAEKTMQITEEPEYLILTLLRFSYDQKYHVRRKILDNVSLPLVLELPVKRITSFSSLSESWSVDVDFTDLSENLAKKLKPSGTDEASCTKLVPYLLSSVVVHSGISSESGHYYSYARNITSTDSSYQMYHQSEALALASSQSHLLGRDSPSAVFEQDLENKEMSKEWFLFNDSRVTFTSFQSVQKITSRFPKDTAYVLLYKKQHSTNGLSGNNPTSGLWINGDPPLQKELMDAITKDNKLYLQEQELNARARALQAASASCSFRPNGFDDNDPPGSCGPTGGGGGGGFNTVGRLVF

B1: usp_38_diff_out_18_28_403 (protein)
chain: MQEEVEKKIKEAEKKTDELIDKYTEAATAGFLKYAEDPSATELVEAVRAAADALGAAAQAVNEMKRNKDDPEKVEELLKKFEEAYKKAEEALKEIERLIA
B2: usp_38_diff_out_18_28_382 (protein)
chain: AAAEREKLEAELKKLEAELNKLIDEATELATKKLTEHPDDEEVWKLVDELFDALGKAAAALNRARELLRAGGPAEEVKKALEEAEKYMKEAKKLMEELKK
B3: usp_38_diff_out_18_28_392 (protein)
chain: MEEERERLERELEELRRRLDELIDEATAVATAKLEEHPDDEEVWALIDELFDALGAAAQALREARELLREGGDPEEVRRKLEEARRALEEAERLLAELKA
B4: usp_38_diff_out_18_28_385 (protein)
chain: MEEERKKLEEELEKLKKELDKLIDEAVELATAALEAHPDDEAVWALVDALFDALGAAAAALNRARELLKAGGDPEEVKKELDKARAALKEAKALLAELKA
B5: usp_38_diff_out_18_28_387 (protein)
chain: MEKEREELKKELEELRKRLDELIDRATEEATRALTAHPDDEEVWELIDRLFDTLGEAAAALNRARELLRAGGPLEEVKKELEKARKALEEAERLLEELEA
B6: usp_38_diff_out_18_28_394 (protein)
chain: SAAERAALEAELAALEAELDALIDEATKAATEALTANPDSEEVWALVDALFDALGAAAAALRRARELLRAGGPLAEVQAALDEARKHLAEAKKLLKELKA
B7: usp_38_diff_out_18_28_383 (protein)
chain: AEAERAELEKRLEELEKELNELIDEATEAATEKLEAEPDSEEVWELVDELFDELGKAAAKLREARELLRAGAPAEEVQKALEEAEEHLKRAKELLEELKE
B8: usp_38_diff_out_18_28_384 (protein)
chain: DAAERAALEKELEELRKRLDELIDRAVEAATAALEAHPDDEAVWALVDALFDTLGAAAAALNEARALLKAGGDPAEVKAALEEARKALAEAERLLAELEA
B9: usp_38_diff_out_18_28_398 (protein)
chain: SAAERAELEAELAALQKELDALITEATAAATAALTAHPDSAEVWALVDALFDHLGAAAAALREARRLLREGGPLEEVRAALAAAQAHLAEARALLAELKA
B10: usp_38_diff_out_18_28_391 (protein)
chain: SSAERERLERELERLERELDELIDEATAVATEKLEEHPDDEEVWRLIDELFDALGRAARALSEARRLLREGGPPEEVERALEEARRHLERARELLEELKE
B11: usp_38_diff_out_18_28_406 (protein)
chain: SSEEIEKKIEEAKEETDKLIDRYVEISTAAFLKYHEDPSSEELLKKVNELADALGKAAKAVNEMRENKDNEEKVEKYLEEYKKYSEEAEKLLEEIEKLIK
B12: usp_38_diff_out_18_28_397 (protein)
chain: EEERREELERRLEELERELDALIREATEAATAALEAHPDSAEVWALVDALFDALGAAAAHLRRARELLREGGPLEEVERELEKAEAHLAEARALLAELKA
B13: usp_38_diff_out_18_28_411 (protein)
chain: KKEEIQEKIKKAEEKLDKLIDKYVEISTKAFLKYHENPESKELLEAVDKLADELGKAAQHVNLMRENKDDEEKVEKELKEFEEHSKKAEELLKKVEELIK
B14: usp_38_diff_out_18_28_390 (protein)
chain: EEEERERLERRLRELERELDALIDEATAAITEALTAHPDDEEVWALVDALLDSLGRAAAALNEARRLLAEGGPLEEVERALEEAERHLREAKALLAELKA
B15: usp_38_diff_out_18_28_401 (protein)
chain: MEEEIEKKIKEAKEKTDEMIDEYVELGEQAFLKYHEDPSSEHLLELLNEAADALGKAAKAVNLMRENKDDPEKVEKELEKFKKYSEKAEKLFEEIKKELE
B16: usp_38_diff_out_18_28_402 (protein)
chain: MEEEIEKKIEEAEKRTDELIDEYVELGEKAFLKYHEDPSSEELLEKLDKLADELGKAAQAVNLMRENRDDPEKVEKEYAEFEKYYEKAKKLLEEIKKLLE
B17: usp_38_diff_out_18_28_409 (protein)
chain: AKEEIEKKIEEAEKELDELIDEYVKISTEAFLKYHEDPSSKELLEAVNELADELGKAAQAVNEMRKNRDDKEAVEKQLKVFEEHKKKAEELLKKIKELIK
B18: usp_38_diff_out_18_28_410 (protein)
chain: KKEEIEKKIEEAEEELDKLIDEYVEVATEAFLKYHEDPSSEELLEKVRELADELGKAAKAVNEMRENKDNEEKVEEELEKFKKHKEEAEKLLKEVKELIK
B19: usp_38_diff_out_18_28_393 (protein)
chain: SEERRKELEERLKALEAELDALITEATAVATERLEAHPDDEAVWELVDALFDALGAAAAALREARELLRAGGDLEEVEALLDQAEAALAEAKALLAELKA
B20: usp_38_diff_out_18_28_405 (protein)
chain: MQEEIEKKIEEAEKRTNELIDKYTEAATRAFEAYAEDPSKTELVKAINEASDALGKAAQAVNEMKRNKDDPEKVEKELKKFEEAYKKAEEAIAKIEELIA
B21: usp_38_diff_out_18_28_389 (protein)
chain: AAAARAALEAELAALRAELDALIDEATELATRKLEEHPDDEEVWELVDRLFDALGRAAAHLEEARRLLREGGDLAAVQAELDAARAALAEAKRLLEELKA
B22: usp_38_diff_out_18_28_381 (protein)
chain: AEARRAELERRLEELLRELNELIDEATKLATEKLTEHPDDEEVWELVDRLFDELGRAAAHLREARELLRAGAPAEEVEKELREAEEHLKRAKELLKELEA
B23: usp_38_diff_out_18_28_386 (protein)
chain: EEERRRELERELRELERRLDELIDEAVAAATEALEAHPDDEEVWALVDELFDTLGRAAAALREARELLRAGGPLEEVERALREAREALERAERLLAELKA
B24: usp_38_diff_out_18_28_380 (protein)
chain: AEEERRRLEEELEALKAELDALITEATALATAKLEAHPDDAEVWALVDALFDALGAAAAALERARELLRAGAPPEEVRAALAEARAHIAEARALMAQLAA
B25: usp_38_diff_out_18_28_407 (protein)
chain: MEEEIKEKIEEAKKRLDELIDRYVEIATKAFLKYHENPESKELLEKVRKLADELGKAAQAVNLMRENKDNEEKVEEELEKFEKHYEEAEKLLEEIEKLIK
B26: usp_38_diff_out_18_28_399 (protein)
chain: EEEERRRLEEELRRLEEELDELIDEAVEAATKALTAHPGDEAVEALVRELFDHLGAAAAALREARELLRAGGDPEEVRRLLEEAREHLEKAREALKELKA
B27: usp_38_diff_out_18_28_404 (protein)
chain: MMEEIQKKIEEAEKEADKLIDEYTKAATEAFLKYAEDPSATELVEAVNKAADALGEAAKAVNEMRRHKDDPEKVEKELKKFEEAKKKAEEALKEIKKLIA
B28: usp_38_diff_out_18_28_395 (protein)
chain: MEEERAKLEEELKKLEKELNELIDRATAAATAALTAHPDDADVWALVDALFDSLGAAAYHLREARELLREGGPLEEVKKELEKAKEHLKEAKALLAELEA
B29: usp_38_diff_out_18_28_412 (protein)
chain: SAAAVQATIDQMKADLDALIDEANEVSEKAFLKYGEDPSSTELLAAVNELWDHLGAAAQAVNDARRNRDNEAAVAAKAAEFKKHADKAKEKIAEIKKLIA
B30: usp_38_diff_out_18_28_388 (protein)
chain: SEEEREELRERLEELEKRLDALIDEATAVATAALTAHPDSAEVQALVAELFDALGAAAAALRRARELLRRGGPLEEVREALEEAERHLEEAERLLAELRA
B31: usp_38_diff_out_18_28_396 (protein)
chain: AEAERAALEKRLAELQKRLDALITEATAAATAALEAHPDDAAVWALVAQLFDALGAAAAALQRARELLRAGGPLEEVQAALDEAEAHLAQAEALLAELKA
B32: usp_38_diff_out_18_28_400 (protein)
chain: MQEEIQKIIEENEKKTNELIDKYTELGEKAFLAYHEDPSNEELLEKLDELADALGKAAKKVNEMRENKNDPEKVKEYSKEFEEYYKKAEALMKEIEKLLA

This assay deals with T1, USP38, Q8NB14. As to the kind of experiment: median log2 fold change of GCK-ALFA target abundance (FLAG IP / Myc IP barcode read proportion) (log2 ratio); each designed protein is fused to an ALFA-tag nanobody in HEK293 cells to bring the named protein to FLAG-tagged glucokinase (GCK); Myc marks an untargeted standard; higher = target protein stabilised (more abundant). The conditions noted are these: target protein: 3xFLAG-MCP-GCK-ALFA reporter; HEK293 landing pad (RPLP). The essentials: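 An ALFA-nanobody-fused binder library was recombined into HEK293 landing-pad cells and induced with 2 μg mL^−1 doxycycline. Cells were transfected with a plasmid expressing a FLAG-tagged target and a Myc-tagged standard. After 48 h, lysates underwent anti-FLAG and anti-Myc immunoprecipitation, and circular RNA barcodes were reverse transcribed, amplified and sequenced. Target abundance is the per-binder median log2 ratio of FLAG to Myc barcode read proportions. Barcodes needed ≥10^−7 proportion in both replicates, binders ≥3 barcodes per replicate, and a 10^−6 pseudocount was added; the two replicates were pooled.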
Regarding B1, the “median log2 fold change” value is -0.0578.

For the molecule B2, the “median log2 fold change” value came out at 0.595.

Regarding B3, the “median log2 fold change” value was -0.26.

For B4, the “median log2 fold change” value was -0.282.

B5: the “median log2 fold change” value was -0.291.

As for B6, the “median log2 fold change” value was -0.118.

For B7, the “median log2 fold change” value was -0.0589.

As to B8, the “median log2 fold change” value was 0.0029.

Turning to B9, the “median log2 fold change” value was 0.000517.

Turning to B10, the “median log2 fold change” value was -0.315.

Regarding B11, the “median log2 fold change” value turned out to be 0.0217.

As for B12, the “median log2 fold change” value is -0.194.

Turning to B13, the “median log2 fold change” value is -0.206.

As to B14, the “median log2 fold change” value was 0.124.

On to B15, for which the “median log2 fold change” value is -0.818.

B16: the “median log2 fold change” value amounted to 0.282.

For B17, the “median log2 fold change” value was -0.273.

Regarding B18, the “median log2 fold change” value is -0.357.

In the case of B19, the “median log2 fold change” value is -0.136.

On to B20, for which the “median log2 fold change” value worked out at 0.0557.

Consider B21, for which the “median log2 fold change” value is -0.314.

With B22, the “median log2 fold change” value is -0.371.

In the case of B23, the “median log2 fold change” value was -0.0533.

As to B24, the “median log2 fold change” value was -0.0972.

In the case of B25, the “median log2 fold change” value was -0.152.

For the molecule B26, the “median log2 fold change” value was -0.117.

On to B27, for which the “median log2 fold change” value was -0.178.

B28: the “median log2 fold change” value was -0.179.

For the molecule B29, the “median log2 fold change” value is -0.188.

On to B30, for which the “median log2 fold change” value came to 0.11.

Regarding B31, the “median log2 fold change” value was -0.054.

For the molecule B32, the “median log2 fold change” value is -1.05.
